# Hits are enriched below; roughly 19% of the tested compounds scored in any of these assays.
# DT40 TDP1 CPT: qHTS for Inhibitors of human tyrosyl-DNA phosphodiesterase 1 (TDP1): qHTS in cells in presence of CPT. chicken DT40 Tdp1-/-;hTDP1 cells + 20 nM CPT, ATP luminescence, 48 h. Potency, µM (series often up to 46.2 µM), for the others: top-dose activity change, negative = growth inhibition, hits mostly inhibitors. actives 12% (n = 420,000). AID 686979, 2013; note: potency is the fitted concentration of half-maximal effect; nearly all actives have a fitted effect of over 55% in size
#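 Chicken DT40 Tdp1-/- cells complemented with human TDP1, 400 cells/well, exposed to compounds plus 20 nM camptothecin for at least 48 h at 37 C; viability read as ATP content by CellTiter-Glo luminescence.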
# HT1080 IDH1KD tx: qHTS for induction of synthetic lethality in tumor cells producing 2HG: qHTS for the HT-1080-IDH1KD cell line; HT-1080 IDH1 knockdown viability, ATP luminescence, 48 h; Potency, µM (top dose mostly 46.1 µM), for the others: at the top dose activity, negative = toxicity, usual class: cytotoxic; actives 2% (n = 360,000);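 note: potency is the fitted concentration of half-maximal effect; 0% = DMSO wells and -100% = cell-free medium wells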
#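 CellTiter-Glo luminescence after 48 h compound exposure at 37 degrees C of IDH1-knockdown HT-1080 cells in 5% FBS RPMI. %Activity scaled between DMSO wells and cell-free media wells, with curves fitted and assigned curve classes.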
# IL1B secr inh: qHTS for Inhibitors of Inflammasome Signaling: IL-1-beta AlphaLISA Primary Screen | THP-1 LPS/ATP IL-1B secretion, AlphaLISA, 16 h; hits give low values | activity change, % at 57.5 µM | actives 4.7% (n = 360,000) | AID 743279, 2014; in the data active = activity change below about -50%; inconclusive = mostly about -30% to -49%
#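 Secreted IL-1B measured by AlphaLISA bead assay after 16 h compound exposure of THP-1 cells; compounds (final up to 57.5 uM) added 1 h before LPS (250 ng/mL) and ATP (1.25 mM) stimulation; lower signal means less secretion.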
# HT1080NT lethal: qHTS for induction of synthetic lethality in tumor cells producing 2HG: qHTS for the HT-1080-NT fibrosarcoma cell line. HT-1080-NT fibrosarcoma viability, CellTiter-Glo ATP luminescence, 48 h. Potency, µM (top dose mostly 46.1 µM), inactives show at the top dose activity, negative = less viability, actives largely listed as cytotoxic. actives 1.6% (n = 360,000). AID 686970, 2013;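 note: NT is the 2HG producing partner of a matched IDH1 knockdown line; potency is the fitted concentration of half-maximal effect; 0% = DMSO-treated cells and -100% = media-only wells without cells; nearly all actives have a fitted effect of over 55% in size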
#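 Luminescent CellTiter-Glo readout after 48 hours of compound exposure at 37 degrees C defined viability of HT-1080-NT cells. Activity was normalized to DMSO wells and cell-free media wells; concentration-response curves were fitted and assigned curve classes.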
# DT40 TDP1 no CPT: qHTS for Inhibitors of human tyrosyl-DNA phosphodiesterase 1 (TDP1): qHTS in cells in absence of CPT; DT40 Tdp1-/- hTDP1 cells, no CPT, ATP luminescence, 48 h; Potency, µM (titrated, usually from 46.2 µM), inactives show at the top dose activity change, negative = growth inhibition, usual class: inhibitors; actives 15% (n = 420,000); note: potency is the fitted concentration of half-maximal effect; nearly all actives have a fitted effect of over 55% in size
#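 Camptothecin absent (DMSO only). Human TDP1-complemented DT40 knockout cells, 400 cells/well, 37 °C for minimum 48 hr; ATP measured via CellTiter-Glo, 30 min dark incubation, luminescence.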
# * marks the source's active call; other numbers are inactive results; i = inactive; u = inconclusive; x = no result given. Unless noted, calls come from the whole dose curve; as a rule, active = well fitted curve in the direction sought with a large enough effect; inconclusive = small, poorly fitted or top-dose-only effect, or another doubt; inactive = no such curve, though single readings can be large; an effect the other way counts as inactive or inconclusive. Unless noted, % is set by controls: 0 for no effect and ±100 for the full control effect.
SMILES,DT40 TDP1 CPT,HT1080 IDH1KD tx,IL1B secr inh,HT1080NT lethal,DT40 TDP1 no CPT
O=Cc1cccc(OCc2cccc3ccccc23)c1,4.1µM*,u,u,u,2.6µM*
CCCC(=O)Nc1ccc(N2CCN(C(=O)c3cc4ccccc4o3)CC2)cc1,-9%,0%,1,-6%,u
CN(C)CCCNC(=O)C[C@H]1C[C@H](C(=O)N2CCCCC2)[C@@]2(CCc3ccccc3)c3[nH]c4cc(-c5ccco5)ccc4c3CCN2C1=O,u,u,-8,26µM*,u
COc1cc(=O)n2c(c1C(=O)NCc1ccco1)CCN(Cc1ccc(F)cc1Cl)CC2,0.21µM*,x,x,x,2.9µM*
Cc1cc(/C=C\c2ccccc2)nc2ccccc12,-7%,-24%,-52*,2%,-23%
COc1cc(NC(=S)NCc2cccs2)cc(OC)c1,u,12%,-9,8%,u
Cc1ccc(NC(=O)Cn2cc(S(=O)(=O)N3CCCC3)c(S(=O)(=O)N3CCCC3)c2)cc1F,-16%,x,x,x,-14%
O=C(N/N=C/c1ccc(Br)s1)c1cccs1,16µM*,-5%,10,-15%,21µM*
O=C(Cn1[nH]c(=O)c2ccccc2c1=O)OCC(=O)c1ccccc1,10%,5%,-30,4%,4%
CC(C)(C)c1ccc(OCC(=O)NCc2ccco2)c(Br)c1,-92%,u,-27,u,23µM*
CCOc1ccc(-c2nnc(SCC(=O)NC3CCCCC3)nc2-c2ccc(OCC)cc2)cc1,2%,x,x,x,-25%
O=C(Nc1ccccc1)Nc1cc([N+](=O)[O-])ccc1F,0%,5%,-6,12%,u
Cc1ccc(S(=O)(=O)CC(=O)Nc2sc3c(c2C(N)=O)CCCC3)cc1,15µM*,x,x,x,21µM*
Cc1ccc(OCCn2c(Br)nc3c2c(=O)n(C)c(=O)n3C)cc1,12µM*,0%,-7,0%,18µM*
COc1ccc2c(c1)CCc1c(C(=O)Nc3cc(C)n(Cc4ccc(Cl)cc4)n3)noc1-2,u,16%,44,17%,u
Cc1cc(N2CCOCC2)nc2ccc(NC(=S)NCc3ccc4c(c3)OCO4)cc12,u,0%,-12,-1%,18µM*
COc1ccc(C(=O)OCC(=O)NCCc2ccc(F)cc2)cc1S(=O)(=O)N1CCOCC1,-5%,13%,5,-1%,-7%
O=C(Cc1ccccc1)Nc1ncccc1Cl,9%,19%,x,3%,u
CN(CC(=O)N1CCCCCC1)S(=O)(=O)c1ccc(F)cc1,-8%,18%,8,23%,-1%
COc1ccc(S(=O)(=O)N2CCCCC2)cc1NC(=O)c1ccc(CS(C)(=O)=O)cc1,-6%,-10%,-22,-6%,18µM*
CC(C)(C)[C@H]1COC(=O)[C@H](Cc2ccc(F)cc2)CC/C=C/C[C@@H](CC(=O)N[C@H](CO)Cc2ccccc2)C(=O)N1,u,2%,12,5%,21µM*
O=C(Nc1nnc(-c2ccccc2)o1)c1cc(Cl)sc1Cl,7.3µM*,0%,0,14%,9.2µM*
O=C1NC[C@@H](CCCCN2C[C@H](Cc3ccccc3)N(CCC3CCCCC3)C(=O)C2=O)N(CC2CCCCC2)C1=O,-10%,12%,-17,-2%,-6%
Cc1cnnn1-c1ccc(C(=O)CCl)cc1,2.3µM*,1%,-109*,1%,2.6µM*
Cc1cccc(N2CCN(CC(O)COc3ccccc3Cl)CC2)c1 (centres undefined),u,-4%,0,-2%,16µM*
SMILES,DT40 TDP1 CPT,HT1080 IDH1KD tx,IL1B secr inh,HT1080NT lethal,DT40 TDP1 no CPT
Cc1ccc(-c2noc(CSc3nnc(Cc4cccs4)n3-c3ccccc3)n2)cc1,21µM*,-8%,-3,0%,21µM*
O=C(c1ccc(F)cc1)C1CCN(C(=O)NCc2ccccc2)CC1,16µM*,-1%,-5,-14%,23µM*
COc1ccc2nc(/N=C(\N)NC(=O)C(C)(C)C)nc(C)c2c1,-18%,-1%,u,4%,u
CC(C)(C)c1cc(Cl)ccc1OCCOCCN1CCCC1,u,18µM*,-75*,15µM*,13µM*
CCOC(=O)C(C)(C)N(Cc1ccc(C)cc1)S(=O)(=O)c1ccc(Cl)c([N+](=O)[O-])c1,15µM*,u,-104*,u,13µM*
O=C1CC(N2CCN(c3ccccn3)CC2)C(=O)N1c1ccc(F)cc1 (centres undefined),-9%,u,-4,15%,-12%
CCOc1ccc(CC(=O)Nc2c(C(=O)c3ccc(C)cc3)oc3ccccc23)cc1OCC,u,x,x,x,18µM*
COc1ccc(N2CCN(C(=O)c3[nH]c4ccc(OC)cc4c3C)CC2)cc1,-29%,-4%,-13,10%,u
Oc1cc(-c2cccs2)cc2c1OCCN(Cc1cn[nH]c1-c1ccc(Cl)cc1)C2,18µM*,x,x,x,u
O=C(C[C@H]1CC[C@H]2[C@@H](COC[C@@H](O)CN2S(=O)(=O)c2ccc(F)cc2)O1)N[C@@H]1CCN(Cc2ccccc2)C1,-17%,14%,-10,3%,11%
Fc1ccccc1N1CCN(C(c2ccnc3ccccc23)c2nnnn2-c2ccc3c(c2)OCCO3)CC1 (centres undefined),u,-3%,-7,1%,21µM*
O=C1OC(c2cccs2)Sc2ccccc21 (centres undefined),-11%,5%,21,2%,-1%
COc1ccc(COC(=O)c2ccc(C)c(S(=O)(=O)N3CCOCC3)c2)cc1F,-24%,-18%,u,1%,-29%
Cc1ccc(C2=NC3(CCCCC3)N=C2SCC(=O)Nc2ccc3c(c2)OCCO3)cc1,21µM*,-24%,-93*,u,u
COc1ccc(C(=O)NCCn2cc(SCC(=O)NCCc3ccc(OC)c(OC)c3)c3ccccc32)cc1,18µM*,x,x,x,16µM*
COc1ccc(C(NC(=O)C2CCN(Cc3ccc(Oc4ccccc4)cc3)CC2)c2ccccn2)cc1 (centres undefined),16µM*,23µM*,u,15µM*,16µM*
CC(OC(=O)c1cccnc1Cl)C(=O)NCc1ccccc1 (centres undefined),16%,9%,-4,9%,-6%
COCC1CCN(C(=O)c2cc(COc3ccc(F)cc3Cl)on2)C1 (centres undefined),u,7%,-11,6%,u
CC(=O)N1CCC(=O)N(C(C)C)c2ccccc21,2%,-1%,-5,16%,-3%
Cc1nc2ncnn2c(C)c1CCC(=O)N1CCN(c2ccccc2)CC1,15%,x,x,x,-5%

# Assay outcomes from PubChem BioAssay.
